According to PubChem BioAssay (NCI):
This is part of a sample that, as a whole, favours compounds with a hit. Of some 83,000 tested, about 20% had one in any assay.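 Single-concentration screen, 48 h exposure, 96-well plates. Endpoint: percent growth. Below 10 = active.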 Values without a mark were called inactive. Calls of active or inactive are those of the source.

Tests used:
Experiment in all cases: NCI-60 one-dose screen, 48 h (100 = growth as untreated, 0 = no growth, -100 = all killed)
Conditions in all cases: 10 µM unless noted
[1] = system: HCT-15 colon
[2] = system: HT29 colon
[3] = system: SNB-75 CNS
[4] = system: SNB-19 CNS
[5] = system: U251 CNS
[6] = system: PC-3 prostate
[7] = system: SK-MEL-5 melanoma
[8] = system: UACC-62 melanoma
[9] = system: LOX IMVI melanoma
[10] = system: SK-MEL-28 melanoma
[11] = system: SK-MEL-2 melanoma
[12] = system: EKVX NSCLC
[13] = system: SN12C renal
[14] = system: UO-31 renal
[15] = system: TK-10 renal
[16] = system: ACHN renal
[17] = system: CAKI-1 renal
[18] = system: MOLT-4 leukemia
[19] = system: CCRF-CEM leukemia
[20] = system: A498 renal

| Structure (SMILES) | growth [1] | growth [2] | growth [3] | growth [4] | growth [5] | growth [6] | growth [7] | growth [8] | growth [9] | growth [10] | growth [11] | growth [12] | growth [13] | growth [14] | growth [15] | growth [16] | growth [17] | growth [18] | growth [19] | growth [20] |
| --- | --- | --- | --- | --- | --- | --- | --- | --- | --- | --- | --- | --- | --- | --- | --- | --- | --- | --- | --- | --- |
| COc1ccc(/C(=C\c2ccccc2)C(=O)O)cc1OC | 102% | 103% | 81.6% | 95.7% | 99.6% | 96.9% | 93% | 93% | 95.3% | 106% | 98.3% | 101% | 98.4% | 88.9% | 104% | 94.8% | 97.4% | 108% | – | – |
| CN1CCN(CC#CCNC(=O)[C@]23CCC(C)(C)C[C@H]2C2=CC[C@@H]4[C@@]5(C)Cc6c([nH]c7ccccc67)C(C)(C)[C@@H]5CC[C@@]4(C)[C@]2(C)CC3)CC1 | 39.2% | 7.18% (active) | 92.7% | 79.3% | 42.7% | 56.7% | 75.1% | 95.7% | 66.7% | 79% | 98.3% | 83.3% | 77.8% | 64.2% | 91.8% | 95.3% | 87.2% | 31.2% | 48.8% | – |
| CCCCCCCCOC(=O)c1ccc(O)c(OC)c1 | 105% | 97.7% | 78.8% | 93.2% | 85.8% | 78% | 97.1% | 92% | 59.3% | 105% | 97.7% | 105% | 85.8% | 50.8% | 98.6% | 103% | 91.9% | 12.9% | 1.05% (active) | – |
| NC(=O)c1cccc(-n2ccc3cc(NC(=O)Nc4cc(C(F)(F)F)cc(C(F)(F)F)c4)ccc32)n1 | 37.1% | 52.6% | 41% | 42% | 36.7% | 32.4% | 69% | 52.9% | 50.9% | 69.3% | 76.6% | 40.5% | 35.9% | 47.4% | 62.8% | 39.9% | 41.4% | 26.4% | 53.7% | – |
| COc1ccc2c(c1)c(CC(=O)NCCOCCOCC(=O)Nc1ccc(OC)c(C(N)=O)c1O)c(C)n2C(=O)c1ccc(Cl)cc1 | 95.5% | 102% | 89.6% | 106% | 93.3% | 74.6% | 96.6% | 98.8% | 90% | 119% | 89% | 94.4% | 101% | 74.4% | 100% | 109% | – | 74.7% | 107% | 86.6% |
| CC1(C)CN(Cc2ccccc2)CCN1Cc1ccccc1 | 104% | 96.2% | 121% | 98.1% | 92.3% | 95.4% | 97.8% | 97.9% | 98.6% | 111% | 103% | 106% | 96.1% | 93.6% | 96.3% | 109% | – | 100% | 90.9% | 85.8% |
| C=C(C)[C@@H]1CC[C@]2(C(=O)O)CC[C@]3(C)[C@H](CC[C@@H]4[C@@]5(C)C[C@@H](CC#Cc6ccc(Br)cc6)C(=O)C(C)(C)[C@@H]5CC[C@]43C)[C@@H]12 | 65.6% | 30.7% | 70.9% | 40.7% | 3.58% (active) | 28.7% | 68.6% | -29% (active) | 52% | -35.5% (active) | -12.6% (active) | 52.1% | 4.51% (active) | 68% | 62% | 65% | – | 31.9% | 28.9% | -4.41% (active) |
| Clc1nc(Nc2ccccc2)nc(Nc2ccccc2)n1 | 100% | 116% | 105% | 104% | 110% | 99.5% | 99.8% | 96.3% | 94.1% | 112% | 106% | 106% | 95.9% | -80.6% (active) | 122% | 98.9% | 86.5% | 86.3% | – | – |
| C=C(C)[C@@H]1CC[C@]2(C(=O)N3CCN(C)CC3)CC[C@]3(C)[C@H](CC[C@@H]4[C@@]5(C)CCC(=O)C(C)(C)[C@@H]5CC[C@]43C)[C@@H]12 | 61.7% | 39.2% | 85.2% | 81.5% | 69.7% | 54.7% | 92.1% | 99.5% | 92.5% | 92.7% | 92.1% | 96.3% | 75.7% | 66.7% | 102% | 77.4% | 93.5% | 51.6% | – | – |
| CS(=O)(=O)Nc1cc(-c2ccc3ncnc(Nc4ccc5[nH]ncc5c4)c3c2)cnc1Cl | 79.4% | 80.9% | 15.5% | 68.7% | 64.9% | 76.8% | 81% | 58.9% | 66.2% | 50.8% | 63.1% | 62.3% | 67.8% | 64.1% | 65.6% | 83.8% | 51.9% | 75.3% | – | – |
| Cc1c(C2=CCCCC2)c2ccccn2c1C(=O)c1cccc(S(=O)(=O)N2CCOCC2)c1 | 83.9% | 59.5% | 57.8% | 101% | 91.4% | 71.1% | 104% | 77.7% | 89.1% | 101% | 91.8% | 68.7% | 99.8% | 56.8% | 71.5% | 93.4% | – | 82.6% | 81.5% | 116% |
| COc1ccc(/C=C/c2n[nH]c3ccc(N4CCOC4=O)cc23)cc1 | 10.1% | -18.6% (active) | -11.1% (active) | 18.2% | 15.9% | 18.5% | 11.7% | 16.5% | 1.88% (active) | 33.5% | 11.7% | 8.71% (active) | 24% | -45.7% (active) | -9.71% (active) | 6.86% (active) | – | 4.38% (active) | -17% (active) | -19.6% (active) |
| COc1ccc(C(O)c2cc3c(N)c(C(=O)Nc4cccc(OC)c4)sc3nc2C)cc1 (stereo not drawn) | 15.6% | 2.47% (active) | -2.98% (active) | 36.1% | 9.2% (active) | 16.2% | -35.4% (active) | 23.6% | 30.8% | 59% | 22.6% | 33.8% | 23.6% | 25% | 39.9% | 27% | 24.4% | 16.3% | – | – |
| Cc1c(C(=O)NO)sc2ncnc(Nc3ccc(NC(=S)Nc4ccccc4)cc3)c12 | 95.4% | 103% | 87.9% | 96.5% | 104% | 106% | 101% | 95% | 93.8% | 105% | 104% | 93.6% | 101% | 85.1% | 106% | 105% | 96.6% | 111% | – | – |
| CCCCCCCCCCCC(=O)C(CCCCCCCCCC)C(=O)Nc1ccccc1 (stereo not drawn) | 115% | 94.7% | 101% | 101% | 99.4% | 92.6% | 97.9% | 91.5% | 93.5% | 108% | 98.8% | 108% | 98.1% | 86.1% | 95.1% | 100% | 97% | 89.3% | 103% | – |
| S=c1[nH]cccc1-c1nnc2n1Nc1nc3ccc(Cl)cc3cc1CS2 | 96.9% | 110% | 91.4% | 96.8% | 105% | 97.7% | 98% | 87.3% | 98% | 104% | 96.1% | 93.1% | 102% | 79.6% | 111% | 101% | – | 92.3% | 100% | 107% |
